Source: PubChem BioAssay
Shown are actives, neighbours in structure and some others; about 12% of the full set was active somewhere.
Sm TGR block: inhibitors of Schistosoma mansoni thioredoxin glutathione reductase. 360,000 compounds, 3% hits. purified TGR, DTNB reduction, TNB absorbance 405 nm. Potency, µM (highest dose often 114 µM), hits mostly inhibitors; also: nearly all actives have a fitted effect of over 60% in size
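First, TGR (20 nM dispensed) and NADPH were mixed with compound. Second, a 15 min room-temperature incubation followed. Third, further NADPH and then DTNB were added to start the reaction. Finally, TNB absorbance was monitored kinetically.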
Pf growth 48h: inhibits P. falciparum growth in the first generation, 48 h | P. falciparum luciferase growth in erythrocytes, 48 h | Potency, µM (highest dose often 28.7 µM), usual class: inhibitors | 310,000 compounds, 5.9% hits | AID 504832
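Growth was read as firefly luciferase luminescence after a 48 h, 37 C, 5% CO2 exposure of compounds to reporter-bearing P. falciparum cultures (0.1% parasitemia, 2% hematocrit final) in Albumax-supplemented RPMI 1640.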
AmpC inh detg: inhibitors of E. coli AmpC beta-lactamase with detergent; 370,000 compounds, 0.041% hits; Potency, µM (series often up to 114 µM), usual class: inhibitors; P00811; AmpC hydrolysis of nitrocefin, absorbance 480 nm, 0.01% Triton; also: nearly all actives have a fitted effect of over 25% in size
Target sequence (P00811 whole entry, looked up): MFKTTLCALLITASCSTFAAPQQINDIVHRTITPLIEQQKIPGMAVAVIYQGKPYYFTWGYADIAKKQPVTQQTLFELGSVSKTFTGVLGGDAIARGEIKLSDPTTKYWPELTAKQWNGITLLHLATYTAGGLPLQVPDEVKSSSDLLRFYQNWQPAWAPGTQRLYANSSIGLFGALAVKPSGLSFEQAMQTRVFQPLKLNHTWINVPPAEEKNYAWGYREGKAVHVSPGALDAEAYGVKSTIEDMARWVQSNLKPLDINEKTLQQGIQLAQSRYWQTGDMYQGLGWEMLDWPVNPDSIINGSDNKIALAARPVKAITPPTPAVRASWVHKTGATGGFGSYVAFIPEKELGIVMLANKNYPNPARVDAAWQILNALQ
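20 mM phosphate pH 7.0 + 0.01% (detergent screen) or 0.0001% Triton X-100; 5.3 nM AmpC reagent; cpd preinc 15 min RT; nitrocefin (800 uM stock) to start; A480 q20 s × 4 min; Activity was normalised to no-enzyme and no-compound control wells.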
Pf growth 96h: P. falciparum growth inhibition at 96 hours | P. falciparum luciferase reporter growth, 96 h | 320,000 compounds, 6.9% hits | Potency, µM (series often up to 28.7 µM), hits mostly inhibitors | AID 504834
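Cell-based qHTS: luciferase-tagged P. falciparum in erythrocytes (2% hematocrit, 0.05% parasitemia final) incubated with compounds for 96 hours, 37 C, 5% CO2; luciferase detection reagent then added and luminescence measured.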
SARS PLP yeast: blocks SARS-CoV papain-like protease in a yeast assay; S. cerevisiae expressing SARS-CoV PLpro, growth rescue; Potency, µM (series often up to 32.9 µM), hits mostly activators; 330,000 compounds, 0.19% hits; AID 485353; calls by dose curve; also: nearly all actives have a fitted effect of over 55% in size
AmpC no deterg: blocks E. coli AmpC beta-lactamase in detergent-free assay; P00811; AmpC nitrocefin hydrolysis, absorbance 480 nm, 0.0001% Triton; Potency, µM (series often up to 57.1 µM), usual class: inhibitors; 330,000 compounds, 0.52% hits; also: nearly all actives have a fitted effect of over 20% in size
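20 mM phosphate pH 7.0 + 0.01% (detergent screen) or 0.0001% Triton X-100; 5.3 nM AmpC reagent; cpd preinc 15 min RT; nitrocefin (800 uM stock) to start; A480 q20 s × 4 min; Activity was normalised to no-enzyme and no-compound control wells.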
A number is an active result; n = inactive; u = inconclusive; x = no result shown; [ ] = remark or other dose. Unless noted, calls follow the shape of the dose curve; as a rule, active = well fitted curve in the direction sought with a large enough effect; inconclusive = small, poorly fitted or top-dose-only effect, or another doubt; inactive = no such curve, though single readings can be large; an effect the other way counts as inactive or inconclusive.

SMILES	Sm TGR block	Pf growth 48h	AmpC inh detg	Pf growth 96h	SARS PLP yeast	AmpC no deterg
CCOc1cc(C(=O)N2CCC(c3ccncc3)CC2)cc(OCC)c1OCC	n	x	n	x	x	x
C[C@@H](NC(=O)c1ncn(Cc2ccccc2)c1C(=O)N[C@H](C)c1ccccc1)c1ccccc1	n	13µM	n	u	n	n
CCC(=O)N(Cc1ccco1)c1nc(-c2ccccc2)cs1	n	n	u	u	n	n
C=CCn1c(SCC(=O)c2cc(C)n(CC3CCCO3)c2C)nnc1-c1ccccc1 (stereo not drawn)	n	u	n	9.28µM	n	n
COc1ccccc1CN1CC(C(=O)NCCCc2ccc(F)cc2)CCC1=O (stereo not drawn)	n	n	n	u	n	n
O=C(CN1CCN(S(=O)(=O)c2cccc(Cl)c2)CC1)NCC1(N2CCOCC2)CCCCC1	n	10.4µM	n	u	n	n
C=CCOc1cccc(C2C(C(=O)c3ccco3)=C(O)C(=O)N2CCN2CCOCC2)c1 (stereo not drawn)	25.1µM	n	n	n	n	n
CCOC(=O)C1=C(CC)Nc2ccccc2N=C1NC(=O)c1cc(C)on1	n	n	n	n	n	n
CCCOc1ccc(Oc2nc(NCC(C)C)nc(N(C)C)n2)nn1	n	x	n	x	x	x
CCCC12CN3CC(C)(CN(C1)C3c1ccc(OC)cc1)C2=O (stereo not drawn)	n	u	u	n	n	n
CCOC(=O)N1CCN(c2cc3[nH]c(=S)[nH]c3cc2F)CC1	n	n	u	n	n	n
Cc1cc(C)c(NC(=O)C(=O)NCC(c2cccnc2)N2CCN(Cc3ccccc3)CC2)c(C)c1 (stereo not drawn)	n	x	n	x	x	x
COc1cc(/C=C2\SC(N)=NC2=O)ccc1OCC(=O)Nc1ccccc1C	n	5.9µM	n	5.2µM	n	n
Cc1ccc(C2=NN(C(=O)CCC(=O)O)C(c3cccs3)C2)cc1 (stereo not drawn)	n	n	n	u	n	n
CCC(=O)NC(c1cc(Cl)c2cccnc2c1O)C(C)C (stereo not drawn)	n	2.9µM	n	13µM	n	n
O=C(COc1ccccc1)Nc1ccc(C(=O)OCc2cc(=O)n3nc(C4CC4)sc3n2)cc1	n	x	n	x	x	x
Cc1ccccc1C(=O)NC(=S)Nc1ccccc1C(F)(F)F	n	n	n	u	n	n
Cc1ccc(NC(=O)/C=C/c2ccc([N+](=O)[O-])s2)cc1	n	u	u	u	n	n
Cc1cccc(-n2c(O)c(C)c(=O)[nH]c2=S)c1	39.8µM	u	n	n	n	n
CCOC(=O)C1CCCN(C(=O)CN2C(=O)C(CC)Oc3ccc(C)cc32)C1 (stereo not drawn)	n	n	n	13µM	n	n
O=C1[C@@H]2CSC(c3ccc(F)cc3)N2C(=O)N1c1ccc(Cl)cc1 (stereo partly drawn)	n	x	n	x	x	x
O=C(CNC(=O)OCc1ccccc1)NC1CCCCCCC1	n	n	n	n	n	n
CCCOc1ccc(/C=C2\SC(N)=NC2=O)cc1OC	n	n	n	n	n	n
CN(CCCC(=O)Nc1ccccc1F)S(=O)(=O)c1ccc(F)cc1	n	n	n	n	n	n
COc1ccc(OC)c(NC(=O)c2nc(S(=O)(=O)Cc3ccc(F)cc3)ncc2Cl)c1	3.2µM	x	n	x	x	x
SMILES	Sm TGR block	Pf growth 48h	AmpC inh detg	Pf growth 96h	SARS PLP yeast	AmpC no deterg
CCCCN1C(N)=NC[C@H]1Cc1ccc(O)cc1	n	9.3µM	n	4.7µM	n	n
Cc1c(CC(=O)NCCc2ccccc2F)c(=O)oc2c(C)c3occ(C(C)(C)C)c3cc12	n	x	n	x	x	x
Cc1ccc(C(=O)O)cc1N=Cc1cc(Br)cc(Br)c1O	n	n	n	u	n	n
CC(O)C(C(=O)OCc1ccc([N+](=O)[O-])cc1)N1C(=O)c2ccccc2C1=O (stereo not drawn)	n	n	79µM	n	n	n
CCN1CCN(c2ccc(S(=O)(=O)N3CCCCC3)cc2NC(=O)COc2ccccc2)CC1	n	12µM	n	u	n	n
O=C(c1ccco1)N1CCN(C(c2ccccc2Cl)c2nnnn2Cc2ccco2)CC1 (stereo not drawn)	u	u	n	x	n	n
CCCCCCCCCCCC(CC1OC(=O)C1CCCCCC)OC(=O)C(CC(C)C)NC=O (stereo not drawn)	x	1.1µM	x	1.5µM	x	x
CCc1ccc(CNC(=O)CCCN2C(=O)CCn3nc(-c4cccn4C)cc32)cc1	n	x	n	x	x	x
CCOc1ccc(N2C(=O)CC(N(CCc3ccc(S(N)(=O)=O)cc3)C(C)=O)C2=O)cc1 (stereo not drawn)	n	3.7µM	n	n	n	n
Cc1cnc(C(=O)NCC(=O)Nc2ccccc2Br)cn1	n	n	n	n	n	n
CC(C)c1onc(C(=O)NCCc2ccccc2)c1[N+](=O)[O-]	45µM	n	n	u	n	n
CCN1CCN(c2ccc(S(=O)(=O)N3CCCCC3)cc2NC(=O)c2ccc([N+](=O)[O-])s2)CC1	n	4.7µM	n	1.7µM	n	n
O=c1cc(CSc2ccc(Cl)cc2)nc(-c2ccccc2)[nH]1	n	n	u	n	n	n
CCOC(=O)CCCCC(=O)c1[nH]c(=O)[nH]c1CSc1nnc2c3cc(Br)ccc3n(C)c2n1	n	10µM	n	n	n	n
Cc1cc(C)n(-c2ccc(C(=O)C(C#N)c3nc4ccccc4n3C)cc2)n1 (stereo not drawn)	n	n	u	9.3µM	n	n
Cc1ccc(C(=O)NC(=S)Nc2ccc3c(c2)OCCO3)c(C)c1	u	n	n	u	n	n
CC(C)c1ccc(S(=O)(=O)N2CCN(C(=O)c3cc(-c4ccccc4)n[nH]3)CC2)cc1	n	u	n	n	n	n
COc1ccc(OC)c(/C=C/C(=O)Nc2cccc(S(=O)(=O)NC3=NCCCCC3)c2)c1	n	10µM	n	u	n	n
COc1cc2c(cc1OC)C1=NC(=O)CN1C(SCc1ccccc1C)=N2	n	u	u	12µM	n	n
